# Sampled rows, rich in hits. Any-hit rate of the full collection: about 18%.
# TDP1 inh: blocks human tyrosyl-DNA phosphodiesterase 1. 350,000 compounds, 0.28% hits. Potency, µM (titrated, usually from 130 µM), inactives show top-dose activity change, negative = inhibition, hits mostly inhibitors. recombinant TDP1, AlphaScreen DNA substrate cleavage. Q9NUW8. AID 485290; also: nearly all actives have a fitted effect of over 40% in size
#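 Steps: enzyme plus compound, 15 min RT; add biotin/phosphotyrosine-FITC oligonucleotide (15 nM final), react 5 min; add donor/acceptor beads (10 ug/ml final), 10 min; read AlphaScreen. Tdp1 at 1 nM final.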
# VDR inhibitor: inhibitors of human vitamin D receptor | P11473 | VDR-SRC2-3 peptide fluorescence polarization, 2 h | Potency, µM, for the others: max response, negative = inhibition, most hits filed as inhibitors | 400,000 compounds, 0.93% hits
#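 Measured by FP: displacement of SRC2-3 coactivator peptide from VDR by library compounds, following a two-hour ambient incubation.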
# PLK1 PBD block: inhibitors of human PLK1 polo-box domain binding; P53350; Plk1 PBD binding of FITC phosphopeptide, fluorescence polarization; Potency, µM, without a hit: max response, negative = inhibition, hits mostly inhibitors; 360,000 compounds, 2.8% hits; also: series mostly up to about 57 µM; nearly all actives have a fitted effect of over 65% in size
# DT40 TDP1 no CPT: qHTS for Inhibitors of human tyrosyl-DNA phosphodiesterase 1 (TDP1): qHTS in cells in absence of CPT; DT40 Tdp1-/- hTDP1 cells, no CPT, ATP luminescence, 48 h; Potency, µM (titrated, usually from 46.2 µM), without a hit: at the top dose activity change, negative = growth inhibition, actives largely listed as inhibitors; 420,000 compounds, 15% hits; AID 686978, 2013; also: nearly all actives have a fitted effect of over 55% in size
#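 Cells were dispensed at 400 per well, compounds added by pin tool, plates incubated ≥48 hr at 37 °C, then CellTiter-Glo added for 30 min at room temperature before luminescence reading. Line: DT40 Tdp1-/- complemented with hTDP1; camptothecin omitted.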
# GCN5L2 inh: inhibitors of human GCN5L2 histone acetyltransferase. GCN5L2 HAT assay, ThioGlo1 CoA-SH fluorescence. Potency, µM (top dose mostly 58.9 µM), for the others: at the highest dose activity change, negative = inhibition, actives largely listed as inhibitors. 390,000 compounds, 0.21% hits. AID 504327
# Target sequence (Q92830 whole entry, looked up): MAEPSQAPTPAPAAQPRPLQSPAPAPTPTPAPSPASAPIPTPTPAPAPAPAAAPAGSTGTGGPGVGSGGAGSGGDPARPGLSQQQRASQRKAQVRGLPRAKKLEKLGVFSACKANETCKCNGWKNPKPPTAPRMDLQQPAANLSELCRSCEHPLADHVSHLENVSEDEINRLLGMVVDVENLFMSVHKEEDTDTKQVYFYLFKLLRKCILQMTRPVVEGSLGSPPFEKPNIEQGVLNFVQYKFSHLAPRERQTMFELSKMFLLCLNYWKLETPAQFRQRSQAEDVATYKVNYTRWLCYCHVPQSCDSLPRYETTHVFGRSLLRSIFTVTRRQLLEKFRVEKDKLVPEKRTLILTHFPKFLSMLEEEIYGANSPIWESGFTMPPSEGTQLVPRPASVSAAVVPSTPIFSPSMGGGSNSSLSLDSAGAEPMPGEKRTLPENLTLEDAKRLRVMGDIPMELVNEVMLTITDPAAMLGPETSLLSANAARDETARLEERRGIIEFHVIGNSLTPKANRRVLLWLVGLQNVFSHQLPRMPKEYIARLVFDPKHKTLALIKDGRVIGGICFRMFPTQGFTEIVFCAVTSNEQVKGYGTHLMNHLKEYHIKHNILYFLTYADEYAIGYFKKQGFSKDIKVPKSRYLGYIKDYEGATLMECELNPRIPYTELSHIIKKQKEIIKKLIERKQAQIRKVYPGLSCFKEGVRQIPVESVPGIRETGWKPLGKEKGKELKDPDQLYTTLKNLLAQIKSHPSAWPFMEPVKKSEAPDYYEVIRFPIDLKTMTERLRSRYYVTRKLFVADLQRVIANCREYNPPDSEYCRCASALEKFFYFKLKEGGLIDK
#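 Titration-based screen in which CoA formation is detected via maleimide probe ThioGlo1 (50uM) turning fluorescent on thiol reaction; substrates H3(1-25) 75uM and acetyl-CoA 70uM, GCN5L2 20nM, 20 min incubation at room temperature.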
# TDP1 cell CPT: growth inhibition of DT40 Tdp1-/-;hTDP1 cells with camptothecin (screen for TDP1 inhibitors); 420,000 compounds, 12% hits; chicken DT40 Tdp1-/-;hTDP1 cells + 20 nM CPT, ATP luminescence, 48 h; Potency, µM (series often up to 46.2 µM), inactives show at the highest dose activity change, negative = growth inhibition, actives largely listed as inhibitors; also: nearly all actives have a fitted effect of over 55% in size
#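 Chicken DT40 Tdp1-/- cells complemented with human TDP1, 400 cells/well, exposed to compounds plus 20 nM camptothecin for at least 48 h at 37 C; viability read as ATP content by CellTiter-Glo luminescence.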
# An asterisk follows results filed as active; ? = inconclusive; / = no result given; [ ] = another dose, or the depositor's remark. Calls follow the shape of the dose curve; as a rule, active = well fitted curve in the direction sought with a large enough effect; inconclusive = small, poorly fitted or top-dose-only effect, or another doubt; inactive = no such curve, though single readings can be large; an effect the other way counts as inactive or inconclusive. % is scaled to controls: 0 for no effect and ±100 for the full control effect; potency is read from the fitted curve at half-maximal effect.
SMILES,TDP1 inh,VDR inhibitor,PLK1 PBD block,DT40 TDP1 no CPT,GCN5L2 inh,TDP1 cell CPT
COc1cccc2c(SCC(=O)N/N=C/c3ccc(O)c(O)c3)cc(C)nc12,?,-6.8%,-12.8%,?,-8.4%,-27.3%
C[C@@H](NC(=O)c1cc2c([nH]c3ccccc32)c(-c2ccccc2)n1)C(=O)O,/,-20.9%,?,-16.2%,-1.9%,4.7%
O=C(CSc1nnc(-c2cccnc2)n1-c1ccccc1)Nc1ccccn1,4.2%,-18.5%,3.36µM*,16.4µM*,-12.1%,?
O=C(O)/C=C/C(=O)Nc1ccccc1SC(F)(F)F,5.3%,-10.7%,-29.4%,20.6µM*,7.5%,7.31µM*
CCNC(=O)C1(C)CCN(C(=O)c2ccc(-c3ccccc3)cc2)C1 (centres undefined),/,/,0.8%,?,/,16.4µM*
CC(C(=O)O)n1cc(C#N)c(=O)[nH]c1=O (centres undefined),/,3.3%,-7.1%,-8.4%,/,-15.4%
CCN1C(=O)[C@H]2[C@H]3CN=C(SCc4ccc(C)cc4)N3[C@@](C)(C(=O)OC)[C@H]2C1=O,0.3%[56.1 µM],?,-11.1%,?,-5.6%,-14.1%
CN(C)c1ccc2c(-c3ccccc3)c3ccc(=[N+](C)C)cc-3oc2c1,20.7%,44.7µM*,/,/,?,/
COc1ccc(-c2noc(CN(C)C(=O)CCCN3C(=O)[C@H]4CC=CC[C@H]4C3=O)n2)cc1,/,/,-2.2%,?,/,?
O=S(=O)(Nc1nc2ccccc2nc1Nc1ccccc1Br)c1ccccc1,/,-9.3%,/,-22.6%,-5.2%,-8.0%
CSCCC(C(=O)NCc1ccccc1)n1c(-c2ccc3c(c2)CCO3)nc2ccccc21 (centres undefined),/,/,-9.7%,?,/,?
COc1c(N2CCN(C(=S)NC3CC4CCC3C4)C(C)C2)c(F)cc2c(=O)c(C(=O)O)cn(C3CC3)c12 (centres undefined),5.6%,-20.9%,-18.0%,23.1µM*,-0.3%,23.1µM*
COc1ccc(C)c2sc(N(Cc3cccnc3)C(=O)C3CCCCC3)nc12,5.2%,14.1%,/,14.6µM*,0.1%,18.4µM*
COc1ccccc1CNS(=O)(=O)c1ccc(F)c(C(=O)Nc2cc(Cl)ccc2OC)c1,5.2%,17.5%,/,?,-5.0%,?
COc1ccc(C2=Nc3ccccc3N(C(=O)c3ccc(C(F)(F)F)cc3)C2C(=O)Nc2ccc3c(c2)OCCO3)cc1 (centres undefined),/,/,-10.2%,-16.1%,/,6.7%
CCC(C)[C@H]1CN=C(N)N1CCCc1cc(OC)c(OC)c(OC)c1 (some centres undefined),4.7%,-1.3%,0.1%,-18.7%,-10.5%,-10.0%
Cc1n[nH]c(=O)c2c(NC(=O)CSc3ccc(F)cc3)oc(C)c12,-7.8%,-2.5%,?,-13.8%,-13.8%,-7.7%
COC(=O)N1CCCCC1c1cc(C(=O)Nc2cccc3c2CCCC3)no1 (centres undefined),/,/,4.1%,?,/,?
O=C1CN(C(=O)COC(=O)c2ccc(Br)o2)c2ccccc2N1,-18.4%,-6.0%,-4.0%,3.1%,-7.6%,8.8%
CCOC(=O)N1C(=O)[C@@](c2ccc(Cl)cc2)(C(C)C)N1C(=O)OCC,/,?,?,?,-2.9%,20.6µM*
CCc1nc(SCc2ccc(OCC(C)C)cc2)n[nH]1,1.0%,-10.0%,-1.5%,?,-0.7%,4.61µM*
Cc1ccc(NC(=O)C(=O)NCC(c2cccnc2)N2CCN(Cc3ccccc3)CC2)cc1F (centres undefined),5.2%,13.3%,/,5.8µM*,-7.0%,7.31µM*
Cc1cccc(-n2c(=S)[nH]c3sc4c(c3c2=O)CCc2ccccc2-4)c1,2.5%,?,2.99µM*,6.51µM*,?,9.2µM*
CC(C)Cc1ccc(C(C)C(=O)Nc2ncccn2)cc1 (centres undefined),-4.8%,-1.8%,-16.0%,?,1.1%,-18.0%
Cc1cccc(CN2C(=O)c3ccccc3S(=O)(=O)c3ccc(C(=O)NCCC4=CCCCC4)cc32)c1,3.5%,-5.2%,/,?,-9.7%,?
SMILES,TDP1 inh,VDR inhibitor,PLK1 PBD block,DT40 TDP1 no CPT,GCN5L2 inh,TDP1 cell CPT
CNc1ncnc2c1ncn2[C@H]1CN(Cc2ccc3c(c2)OCO3)C[C@@H](CO)O1,/,/,-7.8%,?,/,11.6µM*
O=C(CSc1nc2c(c(C(F)(F)F)n1)CCc1ccccc1-2)NCc1ccccc1,-2.6%,-7.7%,-22.9%,25.9µM*,-0.3%,?
O=C(NC1CCCC1)C(c1ccncc1)N(Cc1ccccc1)C(=O)Cc1cccs1 (centres undefined),-2.0%,4.4%,-9.8%,-21.7%,-27.7%,0.0%
O=c1c2oc3ccccc3c2n(Cc2ccccc2F)c(=O)n1Cc1ccc2c(c1)OCO2,5.1%,3.0%,/,?,-2.8%,0.2%
Cc1cccc(N2CCN(c3ccc4cc(S(=O)(=O)N5CCC(C)CC5)ccc4n3)CC2)c1C,10.5%,12.4%,/,-16.0%,0.8%,1.3%
CCCC(=O)NC(c1ccc2c(c1)OCO2)c1cc(Cl)c2cccnc2c1O (centres undefined),10.8%,-6.0%,-2.0%,3.66µM*,-0.3%,4.61µM*
CCc1ccc(NC(=O)CSc2nc3c(sc4ccccc43)c(=O)n2CCCOC(C)C)cc1,2.5%,16.9%,/,20.6µM*,2.9%,-17.9%
CCCCNC(=O)c1nc(C2CCN(S(=O)(=O)c3ccc(C(F)(F)F)cc3)CC2)oc1-c1ccccc1,/,/,1.0%,7.31µM*,/,5.8µM*
Cc1c(C(=O)Nc2ccc(-c3nc4cc(Cl)ccc4o3)cc2)oc2ccccc12,-2.2%[12.3 µM],0.5%,/,-10.9%,21.3%,15.5%
CCOc1ccc(Nc2cc(=O)oc3ccccc23)cc1,-11.5%,-1.4%,-1.9%,18.4µM*,-2.8%,10.3µM*
CCc1cccc(OCCCCNCCOC)c1,-2.1%,-13.0%,-0.4%,-27.9%,-1.9%,-9.8%
CC(NC(=O)COC(=O)CNS(=O)(=O)/C=C/c1ccccc1)c1ccccc1 (centres undefined),0.5%,5.5%,-0.2%,-4.8%,2.1%,-18.7%
CCCOc1ccc2c(c1)C(=NN=C(N)N)c1cc(OCCC)ccc1-2,/,-15.7%,-12.6%,23.1µM*,-17.0%,25.9µM*
CN1CCN(C(=O)C[C@H]2C[C@H]3c4cc(NC(=O)NC5CCCCC5)ccc4O[C@H]3[C@@H](CO)O2)CC1,/,/,-9.0%,9.8%,/,-3.3%
O=C(Nc1ccc2c(c1)N(C1CCCC1)C(=O)c1ccccc1S2)c1ccccc1,-2.5%,11.6%,/,11.6µM*,-1.6%,?
COc1ccc(NC(=O)Nc2cccc3c2O[C@H](CN(C)C(=O)Nc2ccccc2)[C@@H](C)CN([C@H](C)CO)C3=O)cc1,2.3%,-3.2%,-6.7%,-10.7%,-1.2%,-3.6%

# Source: PubChem
